From PubChem BioAssay
Where “and” joins values, the source holds several entries; their conditions need not be identical. Identical values can stand only once.

target: NADPH oxidase 4 (Homo sapiens) (UniProt Q9NPH5); experiment: NOX4-dependent H2O2 signal modulators, primary screen, NOX inhibitor project, cell-based, HEK293-NOX4, tetracycline-induced, Amplex Red fluorescence (AID 1160); conditions: 45 min, higher = more signal, called active from +8 up or from −8 down
Sequence (Q9NPH5 whole entry, looked up): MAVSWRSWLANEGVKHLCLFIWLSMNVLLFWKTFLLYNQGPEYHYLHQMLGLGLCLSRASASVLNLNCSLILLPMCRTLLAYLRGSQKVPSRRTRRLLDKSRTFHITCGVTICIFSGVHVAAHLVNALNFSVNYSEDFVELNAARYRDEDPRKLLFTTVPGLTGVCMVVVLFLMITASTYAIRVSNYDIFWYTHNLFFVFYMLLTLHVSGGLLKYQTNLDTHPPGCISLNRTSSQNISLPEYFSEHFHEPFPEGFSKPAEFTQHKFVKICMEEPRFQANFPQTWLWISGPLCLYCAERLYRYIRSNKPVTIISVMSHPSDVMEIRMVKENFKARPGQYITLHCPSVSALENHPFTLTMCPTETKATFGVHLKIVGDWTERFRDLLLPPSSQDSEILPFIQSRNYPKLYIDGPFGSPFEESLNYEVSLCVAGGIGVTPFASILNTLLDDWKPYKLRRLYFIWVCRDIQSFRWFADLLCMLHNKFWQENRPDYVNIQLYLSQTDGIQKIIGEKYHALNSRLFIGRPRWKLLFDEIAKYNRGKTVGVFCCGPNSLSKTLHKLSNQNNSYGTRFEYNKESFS

z-score, inactive:
CC(CO)N1C(=O)[C@@H]2C3C(=O)OCCC=C[C@H]3OC23C=CCN(c2ccc(Cl)cc2)C(=O)[C@@H]13 (some centres undefined) 1.03 and 1.11, CCOC(=O)NN=C1C[C@@H](O)[C@@H](O)[C@@H]2[C@@H]3C(=O)N(Cc4ccc5c(c4)OCO5)C(=O)[C@@H]3CC[C@@H]12 0.786, C=CCN(C(=O)C(c1cccs1)N(C(=O)/C=C\C(=O)O)c1ccc(CCO)cc1)C(C)(C)C (centres undefined) -0.86 and -0.783, C=CCN(C(=O)C(c1cccs1)N(C(=O)/C=C\C(=O)O)c1c(Cl)cccc1CO)C(C)(C)C (centres undefined) -0.827 and -0.628, C=CCN(CCCCC)C(=O)C1N(c2c(Cl)cccc2CO)C(=O)C2C(C(=O)O)C3C=CC21O3 (centres undefined) -1.02 and -1.22, C=CCN(CCCC)C(=O)C(c1cccs1)N(CCOCCO)C(=O)/C=C\C(=O)O (centres undefined) -0.73 and -0.71, CCCCCN1CC=CC23O[C@@H]4C=CCCOC(=O)C4[C@H]2C(=O)N(C(C)CO)[C@@H]3C1=O (some centres undefined) 0.164 and 0.696, COC(=O)[C@H](C)NC(=O)CCC1CC(OC(=O)NCCc2ccc(F)cc2)CC2(CCCC(COC(=O)NCCCN3CCCC3=O)O2)O1 (some centres undefined) 0.113, COC(=O)C1=C(C)N(Cc2ccccc2)C2=C(C(C)=O)C[C@@](O)(C(=O)OC)C(=O)N2[C@@H]1c1ccccc1 0.993 and 0.524, C=CCN(CCCCC)C(=O)C(c1cccs1)N(C(=O)/C=C\C(=O)O)c1c(Cl)cccc1CO (centres undefined) -0.584 and -0.408, CC(C)CON=C1C[C@@H](O)[C@@H](O)[C@@H]2[C@@H]3C(=O)N(c4cccc(Oc5ccccc5)c4)C(=O)[C@@H]3CC[C@H]12 0.11, C=CCN(C(=O)C(c1cccs1)N(C(=O)/C=C\C(=O)O)C(C)(C)CO)c1ccc(OC)cc1 (centres undefined) -0.464 and -0.814, CCCNC(=O)OC[C@H]1O[C@H](CCON=C(C)CCN2CCc3nc(-c4ccccc4)c(-c4ccccc4)cc3C2)C=C[C@@H]1Oc1ccc(OC)cc1 -2.55, C=CC[C@@H](O)c1ccc(O)c(F)c1 -1.46 and 0.42, C=CCN(Cc1ccccc1)C(=O)C(c1cccs1)N(C(=O)/C=C\C(=O)O)c1c(Cl)cccc1CO (centres undefined) -0.662 and -0.417, CC(C)[Si]1(C(C)C)OCc2cc(CCCc3cc4c(c(CCc5ccccc5)n3)[Si](C(C)C)(C(C)C)OC4)nc(CCc3ccccc3)c21 0.0233 and 0.608, COC(=O)[C@@]1(Cc2ccc(F)cc2)[C@H]2c3cc(C(=O)N4CCCC4)n(Cc4c(CO)[nH]cc(C)c4=O)c3C[C@H]2CN1C(=O)c1ccccc1 -1.58 and -0.346, C=CCN(C(=O)C1N(c2ccc(CCO)cc2)C(=O)C2C(C(=O)O)C3C=CC21O3)c1ccc(OC)cc1 (centres undefined) -1.05 and -0.234, C=CCN(C(=O)C1N(CCOCCO)C(=O)C2C(C(=O)O)C3C=CC21O3)C(C)(C)C (centres undefined) 0.292 and -0.3, CCOC(=O)c1ccc(NC(=O)O[C@H]2[C@H](OC(=O)Nc3ccccc3)[C@H](OC(=O)Nc3ccccc3)[C@@H](OC)O[C@@H]2CO)cc1 -0.122 and -0.312, CC(C)=NOCc1ccc(-c2cn([C@@H]3COC[C@H]3O)nn2)cc1 0.0519, C[C@@H]1CC[C@H]2C(=O)O[C@H](CN=[N+]=[N-])CN2[C@H]1c1ccc(Br)cc1 -0.0537 and -0.184, C=CCN1C(=O)[C@]2(O[C@H](CCn3cc(CCO)nn3)[C@@H]([Si](C)(C)c3ccc(OC)cc3)[C@@H]2C)c2cc(N3C(=O)c4cccc5cccc3c45)ccc21 0.265 and 0.624, CC(CO)N1C(=O)[C@@H]2C3C(=O)OCCC=C[C@H]3OC23C=CCN(Cc2ccccc2)C(=O)[C@@H]13 (some centres undefined) 1.09 and -0.409
